Assay outcomes from PubChem BioAssay.
Cycloheximide cs – Cycloheximide Counterscreen for Small Molecule Inhibitors of Shiga Toxin. cell reporter, cycloheximide protein synthesis inhibition counterscreen. max response, %. 12% of 300,000 active; in the data active = max response mostly above about 13%, no sharp cut-off; inactive = mostly below about 14%; note: read at 38.3 µM for the half of the compounds with a filed dose; 0% is about no effect
AMA1-RON2 inh – qHTS for Inhibitors of AMA1-RON; Towards Development of Antimalarial Drug Lead: Primary Screen | Plasmodium falciparum AMA1 (3D7) - RON2 peptide interaction | AlphaScreen AMA1-biotinylated RON2 peptide binding | Potency, µM (doses to about 58.2 µM), for inactives: at the top dose activity change, negative = inhibition, usual class: inhibitors | 0.2% of 360,000 active | AID 720542, 2013; active = well fitted inhibition curve with a large enough effect; inconclusive = small, poorly fitted or top-dose-only effect; inactive = no such curve, though single readings can be large or run the other way;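 note: potency is the fitted concentration of half-maximal effect; 0% = vehicle wells and -100% = peptide control; nearly all actives have a fitted effect of over 45% in size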
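AMA1 (3D7) with his tag at 25 nM final met compounds first, then biotinylated RON2 peptide at 25 nM; detection used donor plus acceptor beads, 10 µg/mL apiece, read by AlphaScreen after 30 min at room temperature.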
Shiga inhibitor – A qHTS for Small Molecule Inhibitors of Shiga Toxin; inhibition, % at 38.7 µM; 9.2% of 290,000 active; AID 2315, 2010; Vero cells, Shiga toxin protein synthesis inhibition reporter; in the data active = inhibition mostly above about 28%, no sharp cut-off; inactive = mostly below about 43%; note: 0% is about no effect
Marburg entry inh – qHTS for inhibitors of binding or entry into cells for Marburg Virus. Marburg virus pseudotyped entry inhibition, cell reporter. Potency, µM (highest dose often 37.8 µM), for inactives: at the top dose activity change, negative = inhibition, hits mostly inhibitors. 1.8% of 300,000 active. AID 540276, 2011; calls by dose curve; tested in HEK293 cells; note: potency is the fitted concentration of half-maximal effect; % is set by controls: 0 for no effect and ±100 for the full control effect
LASV entry inh – qHTS for Inhibitors of binding or entry into cells for Lassa Virus | Lassa virus pseudotype entry inhibition, cell reporter | AID 540256, 2011 | 1.2% of 300,000 active | Potency, µM (series often up to 37.9 µM), inactives show top-dose activity change, negative = inhibition, most hits filed as inhibitors; calls by dose curve; tested in HEK293 cells; note: potency is the fitted concentration of half-maximal effect; % is set by controls: 0 for no effect and ±100 for the full control effect; nearly all actives have a fitted effect of over 50% in size
* hit, by the source's call; ? = inconclusive; . = not tested or not shown; [ ] = another dose, or the depositor's remark. This is one part of a sample in which hits are shown more often than they occur.

SMILES	Cycloheximide cs	AMA1-RON2 inh	Shiga inhibitor	Marburg entry inh	LASV entry inh
C#CCN(C(=O)C1CCC(=O)N(CCc2cccc(F)c2)C1)C1CCCCC1 (stereo unspecified)	.	-5.7%	.	.	.
N#C/C(=C\c1ccccc1)C(=O)Nc1ccccn1	-3.1	-4.5%	-3.5	-28.2%[46.1 µM]	2.2%[46.1 µM]
CCOc1ccc(NC(=O)Cn2c(C)cc3ccccc3c2=O)cc1	.	.	.	?	-0.5%[46.1 µM]
O=C(O)CSCC(=O)Nc1ccc(C(=O)O)cc1	11.3	19.3%	20.4	7.9%	5.3%
CC1CCN(c2ccc(-c3nc(-c4ccccc4)no3)cc2[N+](=O)[O-])CC1	43.8*	.	82.3*	?	?
CC(=O)Nc1sc(C)c(C)c1C(=O)OCCOc1ccccc1	47.9*	-16.2%	113.4*	?	?
COc1cc(C2C=C(Nc3ccccc3)C(=O)N2c2ccccc2)ccc1O (stereo unspecified)	37.4*	-16.2%	57.1*	11.0%	?
CCN1CCN(Cc2ccc(OC)c(OCc3ccccc3)c2)CC1	-1.0	-1.6%	-4.6	?	13.0%
Cn1nc(-c2ccc(C(=O)Nc3ccc(OC(F)(F)F)cc3)cc2)c2ccccc2c1=O	.	.	.	.	-1.6%[46.1 µM]
c1ccc(Cn2nnc3c(N4CCN(Cc5ccc6c(c5)OCO6)CC4)ncnc32)cc1	-3.2	-1.5%	-4.7	?	-13.5%
CCCCCC(=O)N1C[C@H](n2cc(-c3ccc(F)cc3)nn2)[C@@H](O)C[C@@H]1c1ccc(Cl)cc1	.	-9.2%	.	.	.
Nc1nnnn1CC(=O)N/N=C/C=C/c1ccccc1	-2.0	8.9%	23.7	0.4%[46.1 µM]	3.8%
COc1cc(Cl)ccc1OCc1cc(C(=O)N2CCC(N(C)C)C2)no1 (stereo unspecified)	11.0	4.2%	1.7	.	.
Cc1nc(Nc2ccc3c(c2)OCCO3)c2oc3ccccc3c2n1	25.7*	4.8%	83.4*	?	?
CC(Sc1nnc2ccccn12)C(=O)Nc1ccc2c(c1)OCCO2 (stereo unspecified)	21.4*	-5.8%	85.0*	2.0%[46.1 µM]	13.1%
O=C(Nn1cnc2ccccc2c1=O)c1ccccc1Cl	16.9*	-0.2%	28.7	29.0%	11.0%
c1csc(-c2nc3ccccc3s2)c1	55.9*	13.8%	95.6*	?	?
COc1cc(NC(=O)CSc2nc3nc(C)c(Cc4ccccc4)c(C)n3n2)cc(OC)c1OC	.	.	.	.	0.9%[46.1 µM]
Nc1nc(Nc2cccc(F)c2)nc2ccccc12	28.8*	-7.1%	105.1*	?	?
Cc1ccc(N2CN=C(c3ccccc3)NC2=S)cc1	63.4*	3.4%	98.4*	19.2%	9.8%
S=C(c1ccc(OCc2ccccc2)cc1)N1CCCC1	20.9*	-9.0%	39.4*	.	.
NS(=O)(=O)c1ccc(CNC(=O)CNC(=O)c2ccc(Br)o2)cc1	22.0	-4.1%	55.2	21.4%[46.1 µM]	?
C=C[C@@]1(C)CC(=O)[C@]2(O)[C@@]3(C)[C@H](O)CCC(C)(C)[C@@H]3[C@H](O)[C@H](OC(C)=O)[C@@]2(C)O1	-1.3	.	-7.2	.	.
CCOc1ccccc1-c1cc(C(=O)N/N=C/c2cccnc2)c2ccccc2n1	.	10.7%	.	5.62µM*	?
COc1ccccc1/C=N/Nc1cc(C)nc2ccc(C)cc12	26.1*	-4.3%	.	-3.1%[46.1 µM]	21.2%[46.1 µM]
SMILES	Cycloheximide cs	AMA1-RON2 inh	Shiga inhibitor	Marburg entry inh	LASV entry inh
CC1CCN(C(=O)c2cc3ccccc3o2)CC1	55.6*	0.0%	76.3*	8.6%	-2.7%
Cc1ccc(Cl)cc1N1CCN(S(=O)(=O)c2cn(C)c(C)n2)CC1	.	.	.	.	0.5%[46.1 µM]
O=C(c1cccc(Cl)c1)N1CCC(=O)N([C@H](COCc2ccccc2)Cc2ccccc2)CC1	.	0.7%	.	.	.
COc1cccc(CN(C)C(=O)c2cc(COc3c(F)cccc3F)on2)c1	21.9*	-2.0%	4.8	22.0%[46.1 µM]	16.3%[46.1 µM]
C/C(CC(=O)Nc1ccc(C)c(Cl)c1)=N\NC(=O)c1cccc(O)c1	56.9*	122.1%	55.6*	0.2%	-6.5%
CCNc1nc(CN2CCCCC2)nc2scc(-c3ccccc3)c12	-3.2	11.0%	-8.7	4.47µM*	?
CCCC(=O)N=C1SC2CS(=O)(=O)CC2N1c1ccc(-c2nc3ccc(C)cc3s2)cc1 (stereo unspecified)	43.6*	12.8%	106.1*	?	?
Cc1ccc(/C=C/C(=O)Nc2ccc(Oc3ccccc3)cc2)o1	25.8*	-17.2%	54.2	?	-17.1%
CCN(C(=O)c1ccco1)c1nc(-c2ccc(OC)cc2)cs1	41.3*	-6.7%	58.7	.	.
O=C(/C=C/Nc1ccc(Oc2ccccc2Cl)cc1)c1ccco1	37.3*	20.8%	117.3*	?	?
CCN(CC)c1ccc(NC(=O)c2ccc3c(c2)OCO3)cc1	54.6*	6.7%	58.1*	?	-11.3%[46.1 µM]
